# Laboratory results published in PubChem BioAssay (NCATS).
# Inconclusive results are not listed. Unmarked numbers belong to inactive results. The source made the active and inactive calls. Calls follow the shape of the dose curve; as a rule, active = well fitted curve in the direction sought with a large enough effect; inconclusive = small, poorly fitted or top-dose-only effect, or another doubt; inactive = no such curve, though single readings can be large; an effect the other way counts as inactive or inconclusive.
# Assay: BET inhibitor-based combinations targeting novel dependencies in MECOM-rearranged (r) AML: UCSD-AML1 cell line (AID 2202235); also: nearly all actives have a fitted effect of over 40% in size;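 as to viability (% of control): plate controls were DMSO vehicle wells for no effect and blank wells for full effect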
# Conditions: UCSD-AML1 AML cells viability, CellTiter-Glo, 48 h; series mostly up to 46 µM; viability (% of control): at the top concentration
# In short: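 Activity is given as area under the curve and as Z-AUC, mean-centred within each cell line. It comes from 11-point dose curves normalized to DMSO and empty wells. CellTiter-Glo luminescence was read after 48 hr drug exposure of 500 cells/well.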
# Potency is read from the fitted curve at half-maximal effect.
Compound,Potency,viability (% of control) [%]
Cc1ccc(C(N)=O)cc1Nc1nccc(-c2cn(C(C)C)c3cnccc23)n1,4.68 µM (active),
O=C1CCC[C@@H]2[C@H]3CCC[N+]4([O-])CCC[C@@H](CN12)[C@@H]34 (stereo partly specified),,107
CS(=O)(=O)CCNCc1ccc(-c2ccc3ncnc(Nc4ccc(OCc5cccc(F)c5)c(Cl)c4)c3c2)o1,,116
CCS(=O)(=O)c1cccc(-c2cc(C(=O)NC3CCN(C)CC3)c(C)c3[nH]c4ncc(C)cc4c23)c1,0.934 µM (active),
FC(F)(F)c1ccc(Nc2nc(-c3c(C(F)(F)F)nc4ccccn34)cs2)cc1,0.332 µM (active),
COc1nc(-c2ccc3c(c2)OCO3)n(-c2ccc(NC(=O)CSc3ccccc3)cc2)n1,,105
CN(C)c1ccc(C2Nc3ccc4ccccc4c3C3=C2C(=O)CC(C)(C)C3)cc1Br (stereo unspecified),,99.7
CCn1nc(C2CCN(C(=O)CCO)CC2)nc1-c1cnc(N)c(-c2nnc(C(C)(C)C)o2)n1,5.9 µM (active),
Cc1nn(Cc2ccccc2Cl)c(C)c1CN(C)CC(O)COc1ccc(Cl)cc1 (stereo unspecified),,112
CC1(C)[C@@H](O)CC[C@]2(C)[C@H]3C(=O)C=C4[C@@H]5C[C@@](C)(C(=O)O)CC[C@]5(C)CC[C@@]4(C)[C@]3(C)CC[C@@H]12,,98.8
Cc1[nH]c2ccc(F)cc2c1-c1nc2c3cccnc3c3ncccc3c2[nH]1,0.679 µM (active),
Nc1ncnc2c1c(COc1cccc(Cl)c1)nn2C1CCOCC1,,98.1
O=C(C1CC1)N1CC[C@@H](Cc2n[nH]c(=O)n2-c2ccc(-c3ccc4occc4c3)cc2)C1,,97.6
COCCOc1ccc2c(c1)ncn2-c1ccc2cccc(N3CCC(N)CC3)c2n1,5.25 µM (active),
COc1ccc(Cl)c(Nc2ncnc3cc(OCC4CCN(C)CC4)c(OC)cc23)c1,,99.7
Fc1ccc(-c2nc(-c3ccccc3F)[nH]c2-c2ccncc2)cc1,4.17 µM (active),

Compound,Potency,viability (% of control) [%]
CC(C)(O)CC(=O)NCCn1ccc2ncnc(Nc3ccc(Oc4cccc(C(F)(F)F)c4)c(Cl)c3)c21,14.8 µM (active),
COc1cc2c(Oc3ccc4[nH]c(C)cc4c3F)ncnc2cc1OCCCN1CCCC1,16.6 µM (active),
Cc1cnc(Nc2ccc(F)cc2Cl)nc1-c1c[nH]c(C(=O)N[C@H](CO)c2cccc(Cl)c2)c1,20.9 µM (active),
C[C@H](c1ccc(F)cc1CCCC(=O)O)N(c1cc(F)ccc1F)S(=O)(=O)c1ccc(Cl)cc1,,103
Cc1ccc(Nc2nccc(N(C)c3ccc4c(C)n(C)nc4c3)n2)cc1S(N)(=O)=O,18.6 µM (active),
Clc1ccc(C2(c3ccc(-c4cn[nH]c4)cc3)CCNCC2)cc1,18.6 µM (active),
Cc1ccc(NC(=O)Nc2cc(C(F)(F)F)ccc2F)cc1Nc1ccc2c(c1)NC(=O)/C2=C\c1ccc[nH]1,,120
O=C(Nc1ccc(OC(F)(F)F)cc1)c1sccc1NCc1ccnc2ccccc12,5.9 µM (active),
C=C1C[C@@]2(O)O[C@@]3(C[C@H]2C(C)C)[C@@H](C)CC[C@@H]13,,114
O=C(Nc1ccc(-c2ccnc(Nc3ccc(N4CCOCC4)cc3)n2)cc1)C1CCCN1 (stereo unspecified),1.66 µM (active),
Cc1[nH]c(/C=C2\C(=O)Nc3ccc(F)cc32)c(C)c1C(=O)NCCN1CCCC1,8.11 µM (active),
COc1cc(N2CCC(N3CCN(C)CC3)CC2)ccc1Nc1ncc(Cl)c(Nc2ccccc2P(C)(C)=O)n1,0.742 µM (active),
N#CC1(c2cccc(C(=O)Nc3cc(Oc4ccc5nc(NC(=O)C6CC6)sc5n4)ccc3F)c2Cl)CC1,,106
CC(C)[C@@H](CS(=O)(=O)C(C)C)N1C(=O)[C@@](C)(CC(=O)O)C[C@H](c2cccc(Cl)c2)[C@H]1c1ccc(Cl)cc1,1.86 µM (active),
CC(C)(O)c1cc2nc(-c3cnc(N)nc3)nc(N3CCOCC3)c2s1,0.332 µM (active),
Cc1cccc(-c2[nH]c(CNc3ccccc3F)nc2-c2ccc3ncnn3c2)n1,,103

# Assay: BET inhibitor-based combinations targeting novel dependencies in MECOM-rearranged (r) AML: AML-191 cell line (AID 2202236; also: nearly all actives have a fitted effect of over 35% in size;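 as to viability (% of control): plate controls were vehicle wells for no effect and wells without cells for full effect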)
# Conditions: AML-191 viability, CellTiter-Glo luminescence, 48 h; series mostly up to 46 µM; viability (% of control): at the top concentration
# In short: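 Cells were plated at 500 per well and exposed to an 11-point dose series of each drug for 48 hr. Viability was measured by CellTiter-Glo luminescence, normalized to DMSO and empty-well controls, and summarized as AUC and per-cell-line Z-AUC.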
Compound,Potency,viability (% of control) [%]
Cc1ccc(C(N)=O)cc1Nc1nccc(-c2cn(C(C)C)c3cnccc23)n1,5.25 µM (active),
O=C1CCC[C@@H]2[C@H]3CCC[N+]4([O-])CCC[C@@H](CN12)[C@@H]34 (stereo partly specified),,112
CS(=O)(=O)CCNCc1ccc(-c2ccc3ncnc(Nc4ccc(OCc5cccc(F)c5)c(Cl)c4)c3c2)o1,26.3 µM (active),
CCS(=O)(=O)c1cccc(-c2cc(C(=O)NC3CCN(C)CC3)c(C)c3[nH]c4ncc(C)cc4c23)c1,3.72 µM (active),
FC(F)(F)c1ccc(Nc2nc(-c3c(C(F)(F)F)nc4ccccn34)cs2)cc1,0.296 µM (active),
COc1nc(-c2ccc3c(c2)OCO3)n(-c2ccc(NC(=O)CSc3ccccc3)cc2)n1,,104
CN(C)c1ccc(C2Nc3ccc4ccccc4c3C3=C2C(=O)CC(C)(C)C3)cc1Br (stereo unspecified),,94.4
Cc1nn(Cc2ccccc2Cl)c(C)c1CN(C)CC(O)COc1ccc(Cl)cc1 (stereo unspecified),23.5 µM (active),
O=C(CC12CC3CC(CC(C3)C1)C2)Nc1cccc2nc(NCCNCCO)ccc12,,80.3
Cc1[nH]c2ccc(F)cc2c1-c1nc2c3cccnc3c3ncccc3c2[nH]1,0.539 µM (active),
Nc1ncnc2c1c(COc1cccc(Cl)c1)nn2C1CCOCC1,,77.8
O=C(C1CC1)N1CC[C@@H](Cc2n[nH]c(=O)n2-c2ccc(-c3ccc4occc4c3)cc2)C1,,86
COCCOc1ccc2c(c1)ncn2-c1ccc2cccc(N3CCC(N)CC3)c2n1,2.09 µM (active),
COc1ccc(Cl)c(Nc2ncnc3cc(OCC4CCN(C)CC4)c(OC)cc23)c1,23.5 µM (active),
Fc1ccc(-c2nc(-c3ccccc3F)[nH]c2-c2ccncc2)cc1,,89.1
CC(C)(O)CC(=O)NCCn1ccc2ncnc(Nc3ccc(Oc4cccc(C(F)(F)F)c4)c(Cl)c3)c21,16.6 µM (active),
COc1cc2c(Oc3ccc4[nH]c(C)cc4c3F)ncnc2cc1OCCCN1CCCC1,20.9 µM (active),
Cc1cnc(Nc2ccc(F)cc2Cl)nc1-c1c[nH]c(C(=O)N[C@H](CO)c2cccc(Cl)c2)c1,16.6 µM (active),
Cc1ccc(Nc2nccc(N(C)c3ccc4c(C)n(C)nc4c3)n2)cc1S(N)(=O)=O,18.6 µM (active),
Cc1ccc(NC(=O)Nc2cc(C(F)(F)F)ccc2F)cc1Nc1ccc2c(c1)NC(=O)/C2=C\c1ccc[nH]1,20.9 µM (active),
O=C(Nc1ccc(OC(F)(F)F)cc1)c1sccc1NCc1ccnc2ccccc12,8.33 µM (active),
C=C1C[C@@]2(O)O[C@@]3(C[C@H]2C(C)C)[C@@H](C)CC[C@@H]13,,103
Cc1[nH]c(/C=C2\C(=O)Nc3ccc(F)cc32)c(C)c1C(=O)NCCN1CCCC1,6.45 µM (active),
CC(C)[C@@H](CS(=O)(=O)C(C)C)N1C(=O)[C@@](C)(CC(=O)O)C[C@H](c2cccc(Cl)c2)[C@H]1c1ccc(Cl)cc1,2.35 µM (active),
